{"source": "PubChem BioAssay (NCI)", "assay": "NCI Yeast Anticancer Drug Screen. Data for the bub3 strain (AID 167)", "conditions": "S. cerevisiae bub3 mutant strain, active compounds read high", "procedure": "Growth inhibition of yeast strains with defined genetic alterations is measured as a screen for potential anti-cancer activity. Selected strains with alterations in DNA damage repair or cell cycle control were exposed to compounds and growth inhibition was measured relative to vehicle treated controls. The strain used in this assay is bub3", "key": {"[1]": {"conditions": "at 5.0 µM (retest, dose inferred, filed as 0.5)"}, "[2]": {"conditions": "at 50.0 µM (retest, dose inferred, filed as 5.0)"}}, "note": "This is part of a sample that, as a whole, favours compounds with a hit. Of some 79,000 tested, about 15% had one in any assay. A number with no mark means an inactive call. Activity calls are given as the source filed them. No stated cut-off is given here; in the data, active means growth inhibition above about 70%; inactive means the rest.", "data": [{"smiles": "CCS/C(SC)=C(/c1ccccc1)[P+](c1ccccc1)(c1ccccc1)c1ccccc1", "values": [{"measurement": "growth inhibition", "setting": "[1]", "result": "99% (active)"}, {"measurement": "growth inhibition", "setting": "[2]", "result": "100% (active)"}, {"measurement": "growth inhibition", "setting": "at 50.0 µM", "result": "91% (active)"}]}, {"smiles": "CC(=O)C1CCCCC1/C=C/[N+](=O)[O-]", "note": "(configuration not stated)", "values": [{"measurement": "growth inhibition", "setting": "[1]", "result": 30, "unit": "%"}, {"measurement": "growth inhibition", "setting": "[2]", "result": "91% (active)"}, {"measurement": "growth inhibition", "setting": "at 50.0 µM", "result": "99.5% (active)"}]}, {"smiles": "CCCCCCCCCCCCCCCCNCCCN(C)CCCN", "values": [{"measurement": "growth inhibition", "setting": "[1]", "result": -26, "unit": "%"}, {"measurement": "growth inhibition", "setting": "[2]", "result": "97% (active)"}, {"measurement": "growth inhibition", "setting": "at 50.0 µM", "result": "92.4% (active)"}]}, {"smiles": "CCc1ccc(N(C(C)=O)C2=C(Cl)C(=O)c3ccccc3C2=O)cc1", "values": [{"measurement": "growth inhibition", "setting": "[1]", "result": "99% (active)"}, {"measurement": "growth inhibition", "setting": "[2]", "result": "100% (active)"}, {"measurement": "growth inhibition", "setting": "at 50.0 µM", "result": 67.9, "unit": "%"}]}, {"smiles": "NCc1ccc(O)c(O)c1O", "values": [{"measurement": "growth inhibition", "setting": "[1]", "result": -2, "unit": "%"}, {"measurement": "growth inhibition", "setting": "[2]", "result": "82% (active)"}, {"measurement": "growth inhibition", "setting": "at 50.0 µM", "result": "81.4% (active)"}]}, {"smiles": "CC(C)SC(=S)Nc1cc(Cl)c(Cl)cc1Cl", "values": [{"measurement": "growth inhibition", "setting": "[1]", "result": -4, "unit": "%"}, {"measurement": "growth inhibition", "setting": "[2]", "result": 49, "unit": "%"}, {"measurement": "growth inhibition", "setting": "at 50.0 µM", "result": "98.9% (active)"}]}, {"smiles": "O=C(CSc1nnc(-c2ccc(N=Cc3ccc(Cl)cc3)cc2)o1)Nc1ccc(Cl)cc1Cl", "values": [{"measurement": "growth inhibition", "setting": "[1]", "result": 12, "unit": "%"}, {"measurement": "growth inhibition", "setting": "[2]", "result": "100% (active)"}, {"measurement": "growth inhibition", "setting": "at 50.0 µM", "result": "98.5% (active)"}]}, {"smiles": "O=C(O)CN(CCN1CC(=O)OC(=O)C1)CCN1CC(=O)OC(=O)C1", "values": [{"measurement": "growth inhibition", "setting": "[1]", "result": 4, "unit": "%"}, {"measurement": "growth inhibition", "setting": "[2]", "result": "88% (active)"}, {"measurement": "growth inhibition", "setting": "at 50.0 µM", "result": "72.5% (active)"}]}, {"smiles": "O=[N+]([O-])c1ccc(CN2CCN(c3nccs3)CC2)cc1", "values": [{"measurement": "growth inhibition", "setting": "[1]", "result": -1, "unit": "%"}, {"measurement": "growth inhibition", "setting": "[2]", "result": 38, "unit": "%"}, {"measurement": "growth inhibition", "setting": "at 50.0 µM", "result": 66.6, "unit": "%"}]}, {"smiles": "[Cu+2].[O-]/N=C/c1cccc(O)c1[O-].[O-]/N=C/c1cccc(O)c1[O-]", "values": [{"measurement": "growth inhibition", "setting": "[1]", "result": -20, "unit": "%"}, {"measurement": "growth inhibition", "setting": "[2]", "result": "99% (active)"}, {"measurement": "growth inhibition", "setting": "at 50.0 µM", "result": "97.7% (active)"}]}, {"smiles": "COc1ccc(/C(C#N)=C(/N)SCc2ccccc2Cl)cc1", "values": [{"measurement": "growth inhibition", "setting": "[1]", "result": 3, "unit": "%"}, {"measurement": "growth inhibition", "setting": "[2]", "result": 49, "unit": "%"}, {"measurement": "growth inhibition", "setting": "at 50.0 µM", "result": "83.5% (active)"}]}, {"smiles": "CC(C)OC(=S)SSSC(=S)OC(C)C", "values": [{"measurement": "growth inhibition", "setting": "[1]", "result": 6, "unit": "%"}, {"measurement": "growth inhibition", "setting": "[2]", "result": "99% (active)"}, {"measurement": "growth inhibition", "setting": "at 50.0 µM", "result": "99.7% (active)"}]}, {"smiles": "O=C(c1cc2c(C(F)(F)F)onc2c2ccccc12)C(F)(F)F", "values": [{"measurement": "growth inhibition", "setting": "[1]", "result": 12, "unit": "%"}, {"measurement": "growth inhibition", "setting": "[2]", "result": 42, "unit": "%"}, {"measurement": "growth inhibition", "setting": "at 50.0 µM", "result": 38.9, "unit": "%"}]}, {"smiles": "CCCCCCCCCCN(CCCCCCCCCC)C1CC(OC2CC(O)(C(O)CO)Cc3c(O)c4c(c(O)c32)C(=O)c2c(OC)cccc2C4=O)OC(C)C1O", "note": "(configuration not stated)", "values": [{"measurement": "growth inhibition", "setting": "[1]", "result": 14, "unit": "%"}, {"measurement": "growth inhibition", "setting": "[2]", "result": "90% (active)"}, {"measurement": "growth inhibition", "setting": "at 50.0 µM", "result": "90.8% (active)"}]}]}
